CHX counter – Cycloheximide Counterscreen for Small Molecule Inhibitors of Shiga Toxin | cell reporter, cycloheximide protein synthesis inhibition counterscreen | max response, % | actives 12% (n = 300,000); in the data active = max response mostly above about 13%, no sharp cut-off; inactive = mostly below about 14%; also: read at 38.3 µM for the half of the compounds with a filed dose; 0% is about no effect
Shiga toxin inh – A qHTS for Small Molecule Inhibitors of Shiga Toxin; Vero cells, Shiga toxin protein synthesis inhibition reporter; inhibition, % at 38.7 µM; actives 9.2% (n = 290,000); AID 2315, 2010; in the data active = inhibition mostly above about 28%, no sharp cut-off; inactive = mostly below about 43%; also: 0% is about no effect
Pf growth 96h – Primary qHTS for delayed death inhibitors of the malarial parasite plastid, 96 hour incubation; P. falciparum luciferase reporter growth, 96 h; Potency, µM (doses to about 28.7 µM), for inactives: top-dose activity change, negative = inhibition, usual class: inhibitors; actives 6.9% (n = 320,000); also: potency is read from the fitted curve at half-maximal effect; % is scaled to controls: 0 for no effect and ±100 for the full control effect
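Delayed-death screen, second-generation endpoint: infected erythrocytes, 2% hematocrit, 0.05% parasitemia final; 96 hours at 37 C, 5% CO2; luciferase detection reagent; luminescence decrease equals reduced growth.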
SARS PLP yeast – qHTS of Yeast-based Assay for SARS-CoV PLP. S. cerevisiae expressing SARS-CoV PLpro, growth rescue. Potency, µM (titrated, usually from 32.9 µM), without a hit: top-dose activity, positive = growth rescue, most hits filed as activators. actives 0.19% (n = 330,000); calls by dose curve; also: potency is read from the fitted curve at half-maximal effect; 0% is about no effect; nearly all actives have a fitted effect of over 55% in size
Pf growth 48h – Primary qHTS for delayed death inhibitors of the malarial parasite plastid, 48 hour incubation; P. falciparum luciferase growth in erythrocytes, 48 h; Potency, µM (highest dose often 28.7 µM), without a hit: at the highest dose activity change, negative = inhibition, hits mostly inhibitors; actives 5.9% (n = 310,000); also: potency is read from the fitted curve at half-maximal effect; % is scaled to controls: 0 for no effect and ±100 for the full control effect
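Compounds are pin-transferred into medium, infected erythrocytes (2% hematocrit, 0.1% parasitemia final) are added, and plates sit one parasite generation at 37 C in 5% CO2. Detection reagent is then added and luminescence measured.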
NS1 function inh – qHTS Assay for Inhibitors of Influenza NS1 Protein Function; AID 2326, 2010; actives 0.4% (n = 270,000); Potency, µM (top dose mostly 46.1 µM), for inactives: at the top dose activity, positive = more growth; calls by dose curve; also: potency is read from the fitted curve at half-maximal effect; actives are rising curves; nearly all actives have a fitted effect of over 50% in size
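In this qHTS, NS1 from influenza A is expressed in budding yeast, where it slows growth. Cells are switched from glucose to 2% galactose medium (pH 6.0, -URA), treated with compound, and growth recovery is read at OD600.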
The depositor's hits bear a star; [ ] = remark or other dose. Most compounds without a hit are left out; they make up all but 21% or so of the library. Unless noted, calls follow the shape of the dose curve; as a rule, active = well fitted inhibition curve with a large enough effect; inconclusive = small, poorly fitted or top-dose-only effect, or another doubt; inactive = no such curve, though single readings can be large or run the other way.

COc1ccc(Cn2c(C3CC3)nc3ccc(NC(C)=O)cc3c2=O)cc1 was read as CHX counter 57*, Shiga toxin inh 121*, Pf growth 96h inconclusive, SARS PLP yeast -5%, Pf growth 48h 109% and NS1 function inh -10%.
For COc1ccc(C(C(=O)Nc2ccc(C(C)C)cc2)N(Cc2ccco2)C(=O)CC2NC(=O)NC2=O)cc1 (stereo unspecified) the results were CHX counter 8, Shiga toxin inh -4, Pf growth 96h inconclusive, SARS PLP yeast 1% and Pf growth 48h 1.5µM*.
`COC(=O)C1CCN(C(=O)Cc2ccc(C)cc2)CC1` gave CHX counter 18, Shiga toxin inh 7, Pf growth 96h 26%, SARS PLP yeast 4% and NS1 function inh 7%.
Screening Cc1cc(C)n2nc(C(=O)N/N=C/c3ccco3)nc2n1 returned CHX counter -1, Shiga toxin inh -1, Pf growth 96h 22%, SARS PLP yeast 0%, Pf growth 48h 9% and NS1 function inh 2%.
Screening COc1ccc(NC(=O)[C@@H]2CCCN2C(=O)[C@@H]2Cc3ccccc3CN2C(=O)OC(C)(C)C)cc1 returned CHX counter 23, Shiga toxin inh 22, Pf growth 96h 12µM*, SARS PLP yeast -3%, Pf growth 48h 12µM* and NS1 function inh 6%.
`CC[C@@]12C(=O)N(c3cccc(Br)c3)C(=O)N1[C@H](c1ccc(Cl)cc1)[C@@H]1C(=O)N(C3CCCCC3)C(=O)[C@@H]12` gave CHX counter -1, Shiga toxin inh -1, Pf growth 96h 8.3µM*, SARS PLP yeast 12%, Pf growth 48h inconclusive and NS1 function inh 25%.
For O=C(CCCc1nc(-c2ccccc2)no1)N1CCOCC1 the results were CHX counter 18*, Shiga toxin inh 30, Pf growth 96h 29%[5.75 µM], SARS PLP yeast 8%, Pf growth 48h 37% and NS1 function inh -11%.
For O=C(Nc1ccccc1)c1cc(Cl)nc2ccccc12 the results were CHX counter -6, Shiga toxin inh 7, Pf growth 96h inconclusive, SARS PLP yeast inconclusive, Pf growth 48h -5% and NS1 function inh 4%.
For CC(NC(=O)CCNS(=O)(=O)c1cccc2nonc12)c1ccccc1 (stereo unspecified) the results were CHX counter -5, Shiga toxin inh -7, Pf growth 96h inconclusive, SARS PLP yeast -4%, Pf growth 48h 23% and NS1 function inh -6%.
Screening COc1ccccc1C(C)NC(=O)c1ccc(NC(=O)CC2SC(N3CCCC3)=NC2=O)cc1 (stereo unspecified) returned Pf growth 96h inconclusive, SARS PLP yeast 14% and Pf growth 48h inconclusive.
`C/C(=C\c1ccccc1)C(=O)Nc1nccs1` gave CHX counter 49*, Shiga toxin inh 152*, Pf growth 96h 0%, SARS PLP yeast -1% and Pf growth 48h 244%.
`Cc1ccc(Nc2c(-c3ccccn3)nc3cc(C)ccn23)cc1` gave CHX counter -4, Shiga toxin inh 3, Pf growth 96h 9.3µM*, SARS PLP yeast -31% and Pf growth 48h inconclusive.
Screening O=C(c1ccco1)N1CCN(Cc2cc(=O)c(OCc3c(F)cccc3Cl)co2)CC1 returned Pf growth 96h -24%, SARS PLP yeast -1% and Pf growth 48h inconclusive.
`O=c1c2cc(N3CCOCC3)ccc2[nH]c(=S)n1CCc1ccccc1` gave CHX counter 14, Shiga toxin inh 11, Pf growth 96h inconclusive, SARS PLP yeast 2% and Pf growth 48h inconclusive.
For COc1cc(NC(=O)c2cc([N+](=O)[O-])ccc2N2CCOCC2)ccc1NC(=O)c1ccco1 the results were CHX counter -1, Shiga toxin inh -5, Pf growth 96h inconclusive, SARS PLP yeast 14%, Pf growth 48h inconclusive and NS1 function inh 5%.
For CCN(CC)S(=O)(=O)c1ccc(N2CCCC2)c(NC(=O)Cc2cc(OC)c(OC)c(OC)c2)c1 the results were CHX counter -3, Shiga toxin inh 2, Pf growth 96h inconclusive, SARS PLP yeast -1%, Pf growth 48h 7.4µM* and NS1 function inh 2%.
Screening CC1(C)C(=O)OC(C(=O)c2ccccc2)C2(CCCCC2)C1=O (stereo unspecified) returned CHX counter -1, Shiga toxin inh 8, Pf growth 96h inconclusive, SARS PLP yeast 14%, Pf growth 48h 13% and NS1 function inh -3%.
For C/C(=N\OCc1ccc(C#N)cc1)c1cc2ccccc2o1 the results were CHX counter -1, Shiga toxin inh 38, Pf growth 96h 7%, SARS PLP yeast -8%, Pf growth 48h 8% and NS1 function inh -60%.
For Cc1ccc(S(=O)(=O)N2CCN(C(=S)NCCc3ccccc3)CC2)cc1 the results were CHX counter 2, Shiga toxin inh 16, Pf growth 96h 7.4µM*, SARS PLP yeast 4% and Pf growth 48h inconclusive.
Screening COc1ccccc1N1CCN(C(=O)c2cccc(S(=O)(=O)Nc3ccccc3F)c2)CC1 returned SARS PLP yeast -1%.
`Cn1cc(CCNC(=O)CCc2nnc(CCCCc3ccccc3)o2)cn1` gave CHX counter 1, Shiga toxin inh 12, Pf growth 96h 397%, SARS PLP yeast 0%, Pf growth 48h -11% and NS1 function inh -5%.
Screening Cc1ccc(CNC(=O)CCCOc2cc(=O)n(C)c3ccccc23)o1 returned CHX counter 3, Shiga toxin inh 4, Pf growth 96h 16%, SARS PLP yeast -2%, Pf growth 48h inconclusive and NS1 function inh 2%.
`O=C(N/N=C\c1cccc(F)c1)c1ccc(-c2ccccc2)cc1` gave CHX counter 21*, Shiga toxin inh 26, Pf growth 96h -26%, SARS PLP yeast -2%, Pf growth 48h 8% and NS1 function inh -2%.
`O=C(NC1CCNCC1)C1CC1` gave CHX counter -1, Shiga toxin inh 12, Pf growth 96h 46%, SARS PLP yeast 2%, Pf growth 48h 18% and NS1 function inh 3%.
For CC(=O)Oc1ccc2cc(-c3ccccc3)c(=O)oc2c1 the results were CHX counter 34*, Shiga toxin inh 53*, Pf growth 96h 79%, SARS PLP yeast -1%, Pf growth 48h 28% and NS1 function inh -2%.
Cc1ccc(NCc2nc3ccccc3n2CCOc2ccccc2)cc1 was read as CHX counter 76*, Shiga toxin inh 121*, Pf growth 96h inconclusive, SARS PLP yeast -74%, Pf growth 48h -41% and NS1 function inh -3%.

Bioassay records: PubChem, National Center for Advancing Translational Sciences (NCATS)
